The values that follow come from PubChem BioAssay (NCATS).

Records with an inconclusive call do not appear. Where a call stands in place of a potency, no number is given. Values without a mark were called inactive. The source made the active and inactive calls. Calls come from the whole dose curve; as a rule, active = well fitted inhibition curve with a large enough effect; inconclusive = small, poorly fitted or top-dose-only effect; inactive = no such curve, though single readings can be large or run the other way. Numbered stars: 1 amine (or outer) side, 2 acyl side, 3 side chain; on linkers, the order of the positions; unused ones are H or OH. Square brackets hold non-standard residues; d marks the D form. Peptide text beside a SMILES is read from it. * marks the point of attachment. ξ: configuration not given here. X4 = O=C(C1CC2(c3ccc(O)cc3)c3ccccc3NC2N1[*:1])[*:2]; ξW = NC(Cc1c[nH]c2ccccc12)C(=O)O; ξY = NC(Cc1ccc(O)cc1)C(=O)O; Octanoyl = CCCCCCCC(=O)*
Potency is the fitted concentration of half-maximal effect.

This test can be described thus: Secretion counterscreen for inhibitors of the SERCaMP assay screened against the NCATS CANVASS Library (AID 1347390).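 Note: light from luciferase secreted into medium read as a measure of general secretion.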 Conditions: SH-SY5Y constitutive GLuc secretion, luminescence, 20 h; series mostly up to 76.6 µM. An excerpt: Natural products and their derivatives continue to be wellsprings of nascent therapeutic potential. However, many laboratories have limited resources for biological evaluation, leaving their previously isolated or synthesized compounds largely or completely untested. To address this issue, the Canvass library of natural products was assembled (https://tripod.nih.gov/canvass), in collaboration with academic and industry researchers, for quantitative high-throughput screening (qHTS) across a diverse set of cell-based and biochemical assays. The pure (>85% purity by liquid chromatography/mass spectrometry [LC/MS]) Canvass library of 346 natural products were submitted by 45 academic laboratories and companies around the world. We collected pure natural products to circumvent deconvolution and structure elucidation due to time and resource limitations. The library was formatted into 1536-well plates and evaluated in 50 qHTS (in an 11-pnt concentration series) bioassays with broad scope of disease-relevant mechanisms. The resulting data set from 50 different assays was then systematically analyzed to identify overall trends and specific natural products with interesting biological activities. Reported herein are the results of each individual qHTS and their corresponding assay protocol. Compounds that interfere with the secretory pathway can show activity in the SERCaMP assay. This type of false positive is identified using a constitutively secreted GLuc reporter. National Center for Advancing Translational Sciences (NCAwsTS), Rockville, MD National Institute of Health (NIH), Bethesda, Maryland
SERCaMP secretion assay protocol: 1. In a white-solid bottom 1536-well tissue culture plate (Corning 7494), 5 uL of SH-SY5Y-GLuc STOP cells were dispensed using a Multidrop Combi (Thermo Fisher Scientific) at a final concentration of 1000 cells / well. 2. The assay plates were incubated for 4 hours at 37C, 5% CO2, 95% humidity to acclimate and attach. 3. […] of compounds (in DMSO; columns 5-48), and positive control Brefeldin A (1 mM; 1:2 dilution; 16-points; n = 2; column 2, rows 1-32) were pin transferred into the assay plates using the Kalypsis pin tool (Wako USA) equipped with a 1536-well pin heads. This yields a final concentration range of 0.0001 - 4.6 uM for the Brefeldin A and 0.001 - 77 uM for the compounds. 4. The assay plates were incubated for 20 hours at 37C, 5% CO2, 95% humidity. 5. After incubation, 1 uL of (7x) substrate Coelenterazine (diluted 1:200 in Pierce Glow Assay buffer) was dispensed into columns 1 - 48, rows 1 - 32. 6. The plates were centrifuged for 5 seconds at 1000 rpm. 7. Luminescence signal was obtained via the ViewLux plate reader (Perkin Elmer) using the clear emission filter and 1x binning, 5 seconds exposure settings.
(A counterscreen serves to expose hits that act by an unwanted route or on another target.)
Turning to `C=C1C(=O)C[C@H]2C[C@@H]1[C@]2(C)CCC=C(C)C`, the Potency entry is “inactive”.

Regarding `C/C=C1/CC[C@@H]2c3[nH]c4ccccc4c3CCN2C1`, the Potency entry was “inactive”.

Regarding `C[C@@]12CCC[C@@](C)(C(=O)O)[C@H]1C[C@@H](O)[C@]13C[C@H]4C[C@H](O[C@@]4(C)C1)[C@@H]23`, the Potency entry is “inactive”.

Regarding `C=C[C@]1(C)CC[C@@H]([C@H](C)C(=O)OCC)O1`, the Potency result is “inactive”.

As to `CC1=CC2=C[C@H](C)C[C@@]23OC(=C(C)C3=O)CC(C)(C)/C=C/C1=O`, the Potency was 1.93 µM (active).

Regarding `CCCCCCC[C@@H](C/C=C/CCC(=O)NCCc1c[nH]c2ccccc12)OC`, the Potency entry was “inactive”.

`O=c1cc(-c2ccc(O)c(O[C@@H]3O[C@H](CO)[C@@H](O)[C@H](O)[C@H]3O)c2)oc2cc(O[C@@H]3O[C@H](CO)[C@@H](O)[C@H](O)[C@H]3O)cc(O)c12`: the Potency entry is “inactive”.

As for `C/C=C/c1cc(OC)c2c(c1)[C@@H](C)[C@H](c1ccc(O)c(OC)c1)O2`, the Potency result was “inactive”.

As for `C/C=C/C=C/C1(O)C2C=C3C(=O)CC45C(=O)C(O)=C(C)C(=O)C4C1C1(C(=O)C(O)=C(C)C(=O)C351)C2C` (stereo not given), the Potency result is “inactive”.

In the case of `C=C1C(=O)O[C@H]2C[C@H](C)[C@@H]3CC(=O)C(C)=C3[C@H](O)[C@H]12`, the Potency was 34.3 µM (active).

As for `O=C1C[C@@H](c2ccc(O)c(-c3c(O)cc(O)c4c3O[C@H](c3ccc(O)cc3)CC4=O)c2)Oc2cc(O)cc(O)c21`, the Potency entry was “inactive”.

For the molecule `C/C=C/C(=O)[C@@H](C)C1=CC(=O)C2=C(O[C@@]34CC[C@H](O)C(C)(C)[C@@H]3CC[C@H](C)[C@@]4(C)C2)C1=O`, the Potency is 17.2 µM (active).

For the molecule `CC1(C)CCC[C@]2(C)[C@@H]1CC[C@@]13C[C@@H](CC[C@H]12)C(C)(O)C3` (stereo not given in full), the Potency result was “inactive”.

For the molecule `CCC1=C2CCCN3C(=O)O[C@H]([C@H]1OC(C)=O)[C@H]23`, the Potency entry was “inactive”.

Take `C=C(C)C(=O)O[C@H]1C[C@H](C)[C@@H](OC(C)=O)CC[C@@]2(C)O[C@@H]2[C@H]2OC(=O)C(COC(C)=O)=C12`: the Potency was 17.2 µM (active).

For `COC1C(O)C(OC(N)=O)C(Oc2ccc3c(O)c(NC(=O)c4ccc(O)c(CC=C(C)C)c4)c(=O)oc3c2C)OC1(C)C` (stereo not given), the Potency was 24.3 µM (active).

Regarding `Oc1ccc([C@H]2Oc3ccc(/C=C/c4cc(O)cc(O)c4)cc3C2c2cc(O)cc(O)c2)cc1` (stereo not given in full), the Potency result was “inactive”.

`CC(C)=CCC/C(C)=C/Cc1c(O)c(CC=C(C)C)c(O)c2c(=O)c3cc(O)ccc3oc12`: the Potency result is “inactive”.

In the case of `CN1C(=O)C2C(N=CN2C)N(C)C1=O` (stereo not given), the Potency result is “inactive”.

Consider `COc1cc(/C=C2/C(=O)N(c3ccc(O)cc3C(=O)O)[C@H](c3ccc(O)c(OC)c3)C2C(=O)Nc2ccc(O)cc2C(=O)O)ccc1O` (stereo not given in full), for which the Potency entry is “inactive”.

As for `CC1(C)C=Cc2c(ccc3c2OC[C@@H](c2ccc(O)cc2O)C3)O1`, the Potency result is “inactive”.

Take `C[C@@H]1O[C@@H](Oc2c(-c3ccc(O)cc3)oc3cc(O)cc(O)c3c2=O)[C@H](O)[C@H](O)[C@H]1O`: the Potency entry is “inactive”.

Regarding `CCC[C@@H](C)/C=C(\C)[C@H](O)[C@H](C)/C=C/CC[C@@H](O)[C@H](C)[C@H](O)[C@H](C)[C@H](O)[C@H](C)[C@H]1O[C@H]([C@H](C)C(=O)O)CC[C@@H]1C`, the Potency is 38.4 µM (active).

On to `COc1ccc([C@@H]2c3cc(OC)c(OC)cc3C(=O)C(C)C2C)cc1OC` (stereo not given in full), for which the Potency result is “inactive”.

As for `O=C(O)[C@@]12COC3(O)C1CCN1CC[C@H]3[C@@H]1c1c2[nH]c2ccccc12`, the Potency result was “inactive”.

Regarding `C=C1C[C@@]23C=CC(=O)[C@@](C)(CCC(=O)Nc4c(OC5O[C@H](CO)[C@@H](O)[C@H](O)[C@H]5O)ccc(C(=O)O)c4O)C2C[C@@H]1CC3` (stereo not given in full), the Potency result is “inactive”.

Regarding `CCCCCCCC(=O)N[C@@H](CC(C)C)C(=O)N[C@H](C=O)CCC(=O)O` (Octanoyl-Leu-Glu-aldehyde), the Potency entry is “inactive”.

As for `CC(O)/C=C/C1(O)C(C)(C)CC(O)CC1(C)O` (stereo not given), the Potency entry was “inactive”.

Take `C[C@@H]1O[C@@H](O[C@@H]2[C@@H](O)[C@H](O[C@@H]3[C@@H](O)[C@@H](O)C(O[C@H]4[C@H](OC(=O)[C@]56CCC(C)(C)C[C@H]5C5=CCC7[C@@]8(C)C[C@H](O)[C@H](O[C@@H]9C[C@H](CO)[C@@H](O)[C@H](O)[C@H]9O)[C@@](C)(CO)C8[C@H](O)C[C@@]7(C)[C@]5(C)CC6)OC[C@H](O)[C@@H]4O)O[C@H]3C)OC[C@H]2O)[C@H](O)[C@H](O)[C@H]1O` (stereo not given in full): the Potency result is “inactive”.

`COc1ccc2oc3c(OC)c(OC)c(OC)c(OC)c3c(=O)c2c1`: the activity change, negative = inhibition was -3.74% [at 15.3 µM].

In the case of `CC[C@H](C)[C@H](NC(=O)C(Cc1ccc(O)cc1)NC(=O)C(Cc1c[nH]c2ccccc12)NC(=O)[C@H](C)N)C(=O)N1C(C(=O)NC(Cc2ccc(O)cc2)C(=O)O)CC2(c3ccc(O)cc3)c3ccccc3NC12` (stereo not given in full) (H-A[ξW][ξY]I[X4][ξY]-OH), the Potency entry was “inactive”.

Consider `COc1ccc([C@@H]2c3cc(OC)c(OC)cc3C(=O)[C@H](C)C2C)cc1OC` (stereo not given in full), for which the activity change, negative = inhibition is -9% [at 15.3 µM].

On to `CC1=CC[C@@]2(C[C@@H]1O)[C@@H](C(=O)O)CC[C@H]2C(C)C`, for which the Potency entry was “inactive”.

For `C[C@@H]1C(=O)[C@]23CC[C@H]1C[C@]21O[C@H]2C(C)(C)C=CC(=O)[C@@]23COC1=O`, the Potency entry is “inactive”.

In the case of `Oc1ccc(/C=C2/c3cc(O)cc(O)c3C(c3ccc(O)cc3)[C@H]2c2cc(O)cc(O)c2)cc1` (stereo not given in full), the Potency entry was “inactive”.

Turning to `C=CC(C)(C)C(=O)[C@@H](C)[C@@H]1CC[C@](C)(C=C)O1`, the Potency entry was “inactive”.

As for `CS/C=C/C(N)=O`, the Potency result was “inactive”.

In the case of `C[C@@H]1C(=O)[C@]23CC[C@H]1C[C@]21O[C@H]2C(C)(C)C=CC(=O)[C@]23COC1=O`, the Potency entry was “inactive”.

As for `CC1C(=O)C23CCC1C[C@@]21O[C@H]2C(C)(C)C=CC(=O)[C@@]23COC1=O` (stereo not given in full), the Potency result was “inactive”.

With `CC1(C)[C@H](Br)CC[C@]23C[C@]4(C)C(=O)CC12C[C@H]34`, the Potency result is “inactive”.
